According to PubChem BioAssay:
Records with an inconclusive call do not appear. Activity calls are given as the source filed them.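 The calls were made as follows, unless noted: active = viability at or below 27.92% in each of two runs, the all-compound median minus 4 SD; inconclusive = no clear call, values can overlap the other calls; inactive = the rest.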

Legend:
[1] = Her2 expression decrease, cell viability multiplex – SKBR3 breast tumor cells, AlphaScreen, ATP viability, primary screen (AID 461;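 active = Her2 level under about 52% in both replicate screens, with viability over 70% of control, limit read from the data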;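 as to Her2 level: lower value means less Her2 protein in the cells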;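 as to viability: percent of carrier control wells set as 100% viability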); settings: SKBR3 Her2 protein level, 18-24 h, measured here: SKBR3 viability, ATP luminescence, at 10 µM
[2] = molecular target: Receptor tyrosine-protein kinase erbB-2 (Homo sapiens) (UniProt P04626); assay: as above; settings: 18-24 h, at 10 µM, stronger effect = lower value
[3] = reduced viability of SK-BR-3 breast cancer cells – cell-based, 24 h, human, pilot screen (AID 572;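 active = viability at or below 10% of carrier control in both of two separate runs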;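 also: compound exposure lasted between 18 and 24 h rather than exactly 24 h; 100% = carrier-treated control wells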); settings: SK-BR-3 viability, CellTiter-Glo luminescence, at 10 µM, stronger effect = lower value
[4] = HUVEC growth inhibition – cell-based, human, primary screen (AID 575;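 active = viability at or below 30% in both replicate assays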;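 also: 100% = median of untreated cell wells with 0.1% DMSO on each plate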); settings: HUVEC proliferation, CellTiter-Glo luminescence, 72 h; at 10 µM; stronger effect = lower value
[5] = H69AR cell proliferation blockers – human, duplicate replicates, primary screen (AID 580;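 active = viability at or under a set limit in both replicates, limit being median viability minus 3 SD, cut at about 48% in these data, passing the limit was not always enough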;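 also: 100% = mean luminescence of untreated wells and 0% = no signal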); settings: H69AR lung tumor cells viability, ATP luminescence, 72 h; at 10 µM; stronger effect = lower value
[6] = MRP1 drug-resistance reversers in H69AR cells – cell-based, doxorubicin co-treatment, pilot screen (AID 601;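 active = viability loss from added drug above about 55%, and viability with drug at most 40%, in both replicates, limit read from the data, passing the limit was not always enough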); settings: CellTiter-Glo, 72 h, at 10 µM; for differential viability (reversal): stronger effect = higher value
[7] = yeast transport mutant growth inhibition pilot in 384-well plates, post-Golgi transport modulator project (AID 636; in the data active = inhibition above about 31%); settings: absorbance 615 nm, about 18 h, stronger effect = higher value
[8] = growth suppression of yeast trafficking mutant, preliminary HTS, modulators of trafficking downstream of Golgi apparatus project, 1536-format plate, OD 615 nm (AID 637; in the data active = inhibition above about 30%); settings: yeast transport mutant growth, absorbance 615 nm, 18 h; stronger effect = higher value
[9] = S. cerevisiae growth inhibition in permissive medium (OD615), pilot counter-assay for S. cerevisiae lifespan shortening project, permissive growth control (AID 705;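 active = growth inhibition above 25% in both replicates, a cutoff set 3 SD above the mean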); settings: OD615, 24 h, at 10 µM, stronger effect = higher value
[10] = S. cerevisiae growth inhibition in restrictive medium, OD615, pilot screen, restrictive growth control, yeast lifespan reduction project (AID 706;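 active = growth inhibition above a set limit, 3 SD over mean compound inhibition, in both replicates, cut at about 43% in these data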;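 also: modified DeaD lifespan yeast strain shifted to restrictive glucose medium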); settings: OD615, 48 h, at 10 µM, stronger effect = higher value
[11] = doxorubicin toxicity protection in MRP-1 cells – H69AR cells, CellTiter-Glo, duplicate, MRP-1 activator project, pilot screen (AID 807;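 active = viability increase at or above a cutoff of the median across tested compounds plus 3 SD, cut at about 8.5% in these data, passing the limit was not always enough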;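 also: compound pretreatment 18-22 h then 72 h combined with doxorubicin; 0% = doxorubicin alone and 100% = vehicle without doxorubicin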); settings: H69AR viability with doxorubicin, CellTiter-Glo luminescence; at 10 µM; stronger effect = higher value
[12] = viability of HCT116 without oncogenic beta-catenin – human colon tumor cells, pilot screen (AID 823;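 active = cell viability at or below a set limit in both duplicate runs, the limit being the all-compound median minus 4 SD, cut at about 23% in these data, passing the limit was not always enough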;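 also: 0% = wells killed by 20 µM Hyamine and 100% = untreated DMSO cell wells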); settings: HCT116 beta-catenin knockout viability, CellTiter-Glo, 60 h; at 10 µM; stronger effect = lower value
[13] = viability of PTEN-null HCT116 cells – cell-based, HCT116 clonal line, CellTiter-Glo, pilot screen (AID 824); settings: HCT116 PTEN-deleted viability, 60 h, at 10 µM, stronger effect = lower value;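 also: 0% = 20 µM Hyamine control and 100% = vehicle cell control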
[14] = RAM pathway blockade in budding yeast – dse1pr::URA3 reporter, 5-FOA selection, pilot screen (AID 869;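 active = inhibition over a set limit, the all-compound mean plus 3 SD, in both replicate runs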;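 also: 0% = DMSO wells with no growth and 100% = 10 µM 1-NA-PP1 with full growth; RAM network block rescues cells from 5-FOA so hits raise OD615 growth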); settings: S. cerevisiae dse1pr::URA3 5-FOA growth, OD615, 2 d; at 10 µM; stronger effect = higher value; strain carries analog-sensitive mutant Cbk1 kinase
[15] = RAM signaling pathway blockade in yeast – S. cerevisiae, Pdr1DBD-CYC8 efflux-inhibited sensitized strain, primary screen (AID 1298;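 active = RAM network inhibition above 8.4% in each of two replicates, 3 SD over the compound average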;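 also: 0% = DMSO untreated cells without growth and 100% = 10 µM 1-NA-PP1 full growth; higher means more yeast growth rescued from 5-FOA killing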); settings: S. cerevisiae cbk1-as DSE1-URA3 strain, 5-FOA growth OD615, 2 d; at 50 µM; stronger effect = higher value
[16] = H69AR cells + 2 uM doxorubicin, measured here: viability with 2 uM doxorubicin, stronger effect = lower value
[17] = H69AR cells, compound alone cytotoxicity

Receptor tyrosine-protein kinase erbB-2 (Homo sapiens), sequence (P04626 whole entry, looked up): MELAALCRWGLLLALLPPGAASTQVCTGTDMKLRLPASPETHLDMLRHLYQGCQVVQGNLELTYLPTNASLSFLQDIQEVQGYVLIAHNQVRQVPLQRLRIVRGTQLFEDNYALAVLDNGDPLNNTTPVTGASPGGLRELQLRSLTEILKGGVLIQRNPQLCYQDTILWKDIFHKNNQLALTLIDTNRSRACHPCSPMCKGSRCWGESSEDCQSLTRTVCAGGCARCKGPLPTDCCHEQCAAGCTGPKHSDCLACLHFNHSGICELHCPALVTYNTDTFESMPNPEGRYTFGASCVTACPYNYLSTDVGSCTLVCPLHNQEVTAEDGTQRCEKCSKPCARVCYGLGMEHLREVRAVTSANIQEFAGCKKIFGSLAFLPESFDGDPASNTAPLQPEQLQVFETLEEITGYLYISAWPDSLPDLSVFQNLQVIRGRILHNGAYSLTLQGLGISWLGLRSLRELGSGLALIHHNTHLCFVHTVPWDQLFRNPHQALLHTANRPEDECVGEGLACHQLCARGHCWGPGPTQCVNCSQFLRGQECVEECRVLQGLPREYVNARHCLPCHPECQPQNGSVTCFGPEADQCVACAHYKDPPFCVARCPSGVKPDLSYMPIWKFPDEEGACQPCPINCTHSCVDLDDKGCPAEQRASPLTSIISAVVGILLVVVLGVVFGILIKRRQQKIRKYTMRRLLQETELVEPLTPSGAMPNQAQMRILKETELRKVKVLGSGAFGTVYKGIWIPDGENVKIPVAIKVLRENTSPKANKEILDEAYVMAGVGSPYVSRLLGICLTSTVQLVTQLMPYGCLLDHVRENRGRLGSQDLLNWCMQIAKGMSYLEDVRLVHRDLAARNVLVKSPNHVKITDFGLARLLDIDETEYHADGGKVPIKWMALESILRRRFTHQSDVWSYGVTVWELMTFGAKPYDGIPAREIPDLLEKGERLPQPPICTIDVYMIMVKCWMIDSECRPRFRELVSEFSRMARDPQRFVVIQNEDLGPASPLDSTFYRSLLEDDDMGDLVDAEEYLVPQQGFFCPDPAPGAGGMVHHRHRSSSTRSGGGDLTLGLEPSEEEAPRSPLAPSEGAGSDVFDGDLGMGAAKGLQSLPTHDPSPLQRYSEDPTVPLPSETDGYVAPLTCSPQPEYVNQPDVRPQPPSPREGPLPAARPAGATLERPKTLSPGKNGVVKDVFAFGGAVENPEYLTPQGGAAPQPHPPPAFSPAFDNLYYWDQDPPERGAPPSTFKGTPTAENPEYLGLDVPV

CN(CC(=O)N1CCCCC1)S(=O)(=O)c1cccc2cccnc12
99%: viability [1]
inactive: Her2 level [2] 104% | viability [3] 99% | viability [4] 91.5% | viability [5] 97.5% | differential viability (reversal) ([6]; H69AR cells + 2 uM doxorubicin) 1.62% | inhibition [7] -0.4% | inhibition [8] -1.8% | growth inhibition [9] -4.94% | growth inhibition [10] 9.9% | viability increase [11] -2.03% | viability [12] 94.6% | viability [13] 94.7% | inhibition [14] 0.26% | RAM network inhibition [15] 1.14%
95.8%: viability [6, 16]
97.5%: viability [6, 17]

COC(=O)Cn1ncc2c(C)n(Cc3ccccc3)c(C)c2c1=O
96%: viability [6, 17]
122%: viability [1]
88.9%: viability [6, 16]
inactive: Her2 level [2] 112% | viability [3] 122% | viability [4] 107% | viability [5] 96% | differential viability (reversal) ([6]; H69AR cells + 2 uM doxorubicin) 7.04% | inhibition [7] -3.73% | inhibition [8] 2% | growth inhibition [9] -7.07% | growth inhibition [10] -6.09% | viability increase [11] 2.78% | viability [12] 100% | viability [13] 96.7% | inhibition [14] 0.365% | RAM network inhibition [15] 2.88%

Cc1ccc(-c2cc3nc4c(c(=O)n3[nH]2)CCCC4)cc1
inactive: Her2 level [2] 119% | viability [3] 105% | viability [4] 88.7% | viability [5] 91.9% | differential viability (reversal) ([6]; H69AR cells + 2 uM doxorubicin) -1.42% | inhibition [7] -0.26% | inhibition [8] -10% | growth inhibition [9] -17% | growth inhibition [10] -22.5% | viability increase [11] -0.73% | viability [12] 95.2% | viability [13] 90.4% | inhibition [14] 2.7% | RAM network inhibition [15] 5.06%
91.9%: viability [6, 17]
93.4%: viability [6, 16]
105%: viability [1]

CC1(C)C(c2ccccc2)=NC(c2ccccc2)N1O (stereo not given)
86.5%: viability [1]
91.4%: viability [6, 17]
83%: viability [6, 16]
inactive: Her2 level [2] 82% | viability [3] 86.5% | viability [4] 98% | viability [5] 91.4% | differential viability (reversal) ([6]; H69AR cells + 2 uM doxorubicin) 8.36% | inhibition [7] -0.78% | inhibition [8] -9% | growth inhibition [9] -0.065% | growth inhibition [10] -4.8% | viability increase [11] -1.73% | viability [12] 95.6% | viability [13] 96.5% | inhibition [14] 0.165% | RAM network inhibition [15] 3.18%

Cc1ccc2[nH]c(=O)c3cc(C(=O)NCCN4CCN(C)CC4)sc3c2c1
96%: viability [1]
78%: viability [6, 16]
87.3%: viability [6, 17]
inactive: Her2 level [2] 91.5% | viability [3] 96% | viability [4] 97.1% | viability [5] 87.3% | differential viability (reversal) ([6]; H69AR cells + 2 uM doxorubicin) 9.29% | inhibition [7] -1.03% | inhibition [8] 6% | growth inhibition [9] -9.77% | growth inhibition [10] 1.5% | viability increase [11] -3.64% | viability [12] 74.5% | viability [13] 81.8% | inhibition [14] 1% | RAM network inhibition [15] -1.95%

CC1CN(c2ccc(Oc3ccccc3)cc2)c2nc3c(c(=O)n(CC(N)=O)c(=O)n3C)n2C1 (stereo not given)
74.4%: viability [6, 16]
107%: viability [1]
inactive: Her2 level [2] 101% | viability [3] 107% | viability [4] 77.5% | viability [5] 79.1% | differential viability (reversal) ([6]; H69AR cells + 2 uM doxorubicin) 4.74% | inhibition [7] -4.67% | inhibition [8] -5.17% | growth inhibition [9] -3.86% | growth inhibition [10] 6.34% | viability increase [11] -3.54% | viability [12] 104% | viability [13] 94.4% | inhibition [14] 2.65% | RAM network inhibition [15] 6.01%
79.1%: viability [6, 17]

CCOC(=O)c1cc2c(=O)n3ccccc3nc2n(Cc2ccccc2)c1=N
77%: viability [1]
83.8%: viability [6, 17]
inactive: Her2 level [2] 75.5% | viability [3] 77% | viability [4] 84.2% | viability [5] 83.8% | differential viability (reversal) ([6]; H69AR cells + 2 uM doxorubicin) -4.5% | inhibition [7] -4.86% | inhibition [8] -3.28% | growth inhibition [9] -1.11% | growth inhibition [10] -8.62% | viability increase [11] -3.3% | viability [12] 77.1% | viability [13] 71.1% | inhibition [14] 2.4% | RAM network inhibition [15] 0.09%
88.3%: viability [6, 16]

CC(C)C(=O)Nc1ccc(-c2nc3cccnc3o2)cc1
inactive: Her2 level [2] 82% | viability [3] 93.5% | viability [4] 128% | viability [5] 95.2% | differential viability (reversal) ([6]; H69AR cells + 2 uM doxorubicin) -4.14% | inhibition [7] 1.03% | inhibition [8] -5.33% | growth inhibition [9] -11.7% | growth inhibition [10] -2.21% | viability increase [11] 1.32% | viability [12] 101% | viability [13] 104% | inhibition [14] 2.22% | RAM network inhibition [15] 1.35%
99.4%: viability [6, 16]
93.5%: viability [1]
95.2%: viability [6, 17]

CC(NC(=O)c1cc2c(=O)n(C)c3ccccc3c2n1C)c1ccc2c(c1)OCCO2 (stereo not given)
42.7%: viability [6, 17]
active: viability [5] 42.7%
63.6%: viability [6, 16]
inactive: Her2 level [2] 84% | viability [3] 94.5% | viability [4] 77% | differential viability (reversal) ([6]; H69AR cells + 2 uM doxorubicin) -20.9% | inhibition [7] -2.18% | inhibition [8] 1.33% | growth inhibition [9] -5.51% | growth inhibition [10] -1.51% | viability increase [11] -4.19% | viability [12] 65.6% | viability [13] 58.2% | inhibition [14] 0.645% | RAM network inhibition [15] 3.77%
94.5%: viability [1]

CC(=O)c1ccc(OCC(O)CN2CCN(CCO)CC2)cc1 (stereo not given)
100%: viability [6, 16]
116%: viability [1]
inactive: Her2 level [2] 112% | viability [3] 116% | viability [4] 99.2% | viability [5] 96.3% | differential viability (reversal) ([6]; H69AR cells + 2 uM doxorubicin) -3.92% | inhibition [7] -5.73% | inhibition [8] 2.33% | growth inhibition [9] -1.98% | growth inhibition [10] 4.8% | viability increase [11] 1.18% | viability [12] 99% | viability [13] 101% | inhibition [14] 1.13% | RAM network inhibition [15] 1.57%
96.3%: viability [6, 17]
